Source: PubChem BioAssay (NCI)
This is part of a sample that, as a whole, favours compounds with a hit. Of some 83,000 tested, about 20% had one in any assay.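 Single-dose data. Exposure time 48 hours. Values below 10 considered active.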 Calls of active or inactive are those of the source.

The compounds below were run on OVCAR-5 ovarian (assay: NCI-60 one-dose screen, 48 h (100 = growth as untreated, 0 = no growth, -100 = all killed)). Conditions: 10 µM unless noted.
Procedure: Growth inhibition of the OVCAR-5 human tumor cell line is measured as a screen for anti-cancer activity. Cells are grown in 96 well plates and exposed to the test compound for 48 hours. Compounds are tested at a single concentration, which is 10^-5 M for most compounds. The reported endpoint is percent growth (GI% or GIPRCNT), where numbers from 0 - 100% represent growth inhibition, and numbers from -100% - 0 represent cell death. For example, a value of 40 represents 60% growth inhibition. A value of 0 means no net growth occurred over the course of the experiment. A value of -40 indicates 40% of cells at the beginning of the experiment died by the end of the experiment. A value of -100 means all cells are dead at the end of the experiment.
NCI-60 Human Tumor Cell Lines Screen was performed using the standard one-dose NCI protocol, which is described in more detail at https://dtp.cancer.gov/discovery_development/nci-60/default.htm.
Compounds with GIPRCNT values below 10 were considered active. Activity score was based on GIPRCNT using the following formula: […]
Score is 0 for GIPRCNT values of 100 or above, 50 for GIPRCNT values of 0, and 100 for GIPRCNT values of -100.

SMILES	growth
C=CC(O)CN1CC1CC (stereo not given)	104% (inactive)
O=C1NC(=O)C(O)(C2(O)C(=O)NC(=O)NC2=O)C(=O)N1	88.1% (inactive)
Cc1cc(NC(=O)/C=C/c2ccc([N+](=O)[O-])cc2)ccc1S(=O)(=O)F	113% (inactive)
N#Cc1ncc(/N=C/c2ccc(N(CCCl)CCCl)cc2)s1	100% (inactive)
CC1(C)N=C(N)N=C(N)N1c1ccc(CCCCc2ccc(S(=O)(=O)F)cc2)c(Cl)c1	40.3% (inactive)
CCOC(=O)/C(C#N)=C/c1ccc(N(CCCl)CCCl)cc1	106% (inactive)
CCOP(=O)(OCC)Oc1ccc(Sc2ccc(OP(=O)(OCC)OCC)cc2)cc1	105% (inactive)
COc1cc(C2CC(=O)Nc3nc(N)[se]c32)cc(OC)c1OC (stereo not given)	93.4% (inactive)
COc1ccc(C(=O)c2ccc([As]=O)cc2)cc1 (stereo not given)	-84.2% (active)
O=[N+]([O-])c1ccc(/C=C/C=C/c2ccc(S(=O)(=O)F)cc2)c(Cl)c1	112% (inactive)
O=C(CCF)c1ccc(O)cc1	96.7% (inactive)
O=C(O)c1nn(Cc2ccc(Cl)cc2)c2ccccc12	108% (inactive)
C[CH2][Pb]([CH2]C)([CH2]C)[O]C(=O)COc1ccccc1	-5.58% (active)
Oc1c(Br)cc(Br)cc1Br.[Cu+2]	120% (inactive)
CO[C@@H](c1ccccc1Cl)[C@H](C)OC(N)=O	91.5% (inactive)
O=CN1N=C(c2ccc3c(c2)OCO3)CC1c1sc(N(CCCl)CCCl)nc1Cl (stereo not given)	90.1% (inactive)
O=C(CCCN1CCC2(CC1)C(=O)NCN2c1ccc(F)cc1)c1ccc(F)cc1	91.3% (inactive)
CCCCCN(CCCCC)CC(O)c1ccc(C)c(Cl)c1 (stereo not given)	83.8% (inactive)
NC(=O)C(Br)CBr (stereo not given)	10.9% (inactive)
O=C(CI)Nc1ccc(Br)cc1	94.9% (inactive)

SMILES	growth
Cc1cc(NC(=O)CCc2ccc(N3C(N)=NC(N)=NC3(C)C)cc2)ccc1S(=O)(=O)F	17.9% (inactive)
CC1(C)CC2(CC(C)(C)c3cc(O)c(O)cc32)c2cc(O)c(O)cc21	93% (inactive)
N#CC1c2ccccc2C=CN1C(=O)c1ccc(N(CCCl)CCCl)cc1 (stereo not given)	98.6% (inactive)
CCC[CH2][Sn]1([CH2]CCC)[O]C(=O)c2cccc([N+](=O)[O-])c2C(=O)[O]1	-95.6% (active)
O=C1C=CC(=O)C2C1C1(Cl)C(Cl)=C(Cl)C2(Cl)C1(Cl)Cl (stereo not given)	78.3% (inactive)
COc1ccc(/C=C\c2cc(OC)c(OC)c(OC)c2)cc1N/C=C\C(=O)c1c[nH]c2ccccc12	18.8% (inactive)
C[C@]12CCc3sc(-c4ccc(Cl)cc4)nc3C1=CC[C@@H]1[C@@H]2CC[C@]2(C)C(=O)CC[C@@H]12	98.2% (inactive)
Cc1cc(C)nc(C)c1.[Cl][Hg][Cl]	114% (inactive)
C[C@]12CC[C@@H]3C4=C(CC[C@H]3[C@@H]1CC[C@@H]2O)CC(=O)CC4	-62.7% (active)
CCOc1ccc(C(O)CN(C)Cc2ccccc2)cc1Cl (stereo not given)	102% (inactive)
CCC[CH2][Sn]([CH2]CCC)([CH2]CCC)[O]C(=O)c1ccc(Cl)cc1Cl	-95.1% (active)
COc1cc(C2(C#N)CCN(C)CC2)cc(OC)c1OC	97.5% (inactive)
C/C(=N/OC(=O)N(C)C)c1ccc(Cl)cc1Cl	106% (inactive)
Oc1ccc2c3c1O[C@H]1c4[nH]c5ccccc5c4C[C@@]4(O)C(C2)N(CC2CC2)CC[C@]314	106% (inactive)
Cn1cnnc1[S-].[Au+].c1ccc([PH+](c2ccccc2)c2ccccc2)cc1	91.9% (inactive)
CN1C(=O)NC(=O)C(N=Nc2ccc(Cl)cc2)C1=O (stereo not given)	98.9% (inactive)
FC(F)=C(F)c1ccccc1	112% (inactive)
OB([O][Hg][c]1ccccc1)[O][Hg][c]1ccccc1	-64% (active)
Clc1ccc(SSC(Cl)(Cl)Cl)cc1	105% (inactive)
CNc1ccc(C(=O)CC(O)CCC(C)C2OC(=O)CC(O)CC(=O)CC(O)CC(O)CC(O)CC(O)CC3(O)CC(O)C(C(=O)OC)C(CC(O[C@@H]4O[C@H](C)[C@@H](O)[C@H](N)[C@@H]4O)/C=C/C=C/C=C/C=C/C=C/C=C/C=C/C2C)O3)cc1 (stereo not given in full)	-9.42% (active)
